RXFP1 agonist = agonists of human relaxin receptor RXFP1; HEK293T-RXFP1 cAMP TR-FRET, 30 min; response scale: percent of porcine relaxin response, buffer zero; Potency, µM (doses to about 57.5 µM), actives largely listed as activators; actives 0.3% (n = 370,000); AID 2676; active = well fitted activation curve with a large enough effect; inconclusive = small, poorly fitted or top-dose-only effect; note: nearly all actives have a fitted effect of over 60% in size
Target sequence (Q9HBX9 whole entry, looked up): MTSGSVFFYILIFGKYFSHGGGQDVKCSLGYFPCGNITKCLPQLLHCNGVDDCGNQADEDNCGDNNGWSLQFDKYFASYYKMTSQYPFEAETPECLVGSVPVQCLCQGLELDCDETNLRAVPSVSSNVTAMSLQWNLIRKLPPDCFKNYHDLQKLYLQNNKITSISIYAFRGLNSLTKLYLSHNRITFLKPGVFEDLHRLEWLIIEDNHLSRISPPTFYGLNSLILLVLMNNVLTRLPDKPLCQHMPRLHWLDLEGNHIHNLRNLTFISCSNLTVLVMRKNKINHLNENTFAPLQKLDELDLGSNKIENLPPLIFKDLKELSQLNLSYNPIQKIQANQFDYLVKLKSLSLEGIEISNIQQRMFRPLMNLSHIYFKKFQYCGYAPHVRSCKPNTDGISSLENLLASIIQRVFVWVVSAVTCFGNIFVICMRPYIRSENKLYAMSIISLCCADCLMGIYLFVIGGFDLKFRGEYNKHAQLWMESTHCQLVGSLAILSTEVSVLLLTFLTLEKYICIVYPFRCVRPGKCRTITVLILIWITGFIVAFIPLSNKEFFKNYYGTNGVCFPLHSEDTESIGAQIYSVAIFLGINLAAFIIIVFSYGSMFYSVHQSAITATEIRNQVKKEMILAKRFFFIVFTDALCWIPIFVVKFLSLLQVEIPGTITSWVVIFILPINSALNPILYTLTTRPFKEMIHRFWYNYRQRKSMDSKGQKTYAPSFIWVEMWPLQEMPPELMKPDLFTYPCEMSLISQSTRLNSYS
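cAMP rise read by TR-FRET after 30 min, 37C compound exposure (up to 58 uM) in RXFP1-transfected HEK293 cells with Ro 20174 present. EC50 from Hill-equation fits, with 29 nM porcine relaxin as 100% and buffer as basal.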
gsp antag = antagonizes gsp, the McCune-Albright syndrome mutation; gsp-mutant cells, cAMP HTRF, 30 min; Potency, µM (series often up to 76.9 µM), actives largely listed as inhibitors; actives 0.4% (n = 340,000); AID 624288; calls by dose curve; cell line not stated here;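 note: intracellular cAMP measured with PDE inhibitor Ro 20-1724 present during compound exposure; nearly all actives have a fitted effect of over 65% in size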
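HTRF cAMP measurement after 30 min RT detection following 30 min, 37C compound treatment alongside […] (added as 300 uM solution) in G418-selected cells seeded at 2000/well and grown 16–24 h.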
gsp agonist = agonists of gsp mutant (McCune-Albright syndrome) | gsp mutant cells, cAMP HTRF, 30 min | Potency, µM (titrated, usually from 76.9 µM), hits mostly activators | actives 0.13% (n = 340,000) | AID 624287; active = well fitted activation curve with a large enough effect; inconclusive = small, poorly fitted or top-dose-only effect, or another doubt; inactive = no such curve, though single readings can be large or run the other way; cell line not stated here;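 note: phosphodiesterase inhibitor Ro 20-1724 added with compounds to block cAMP breakdown; nearly all actives have a fitted effect of over 60% in size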
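Cells stably selected in G418 were plated at 2000/well, grown 16-24 hr, then given compounds in DMSO with the PDE inhibitor […] (300 uM solution added) for 30 min at 37C; cAMP was read by HTRF.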
RXFP1 antagonist = antagonists of human relaxin receptor RXFP1. actives 0.59% (n = 350,000). activity change, negative = inhibition, % at 57.5 µM. Q9HBX9. AID 1259400. HEK293-RXFP1, relaxin-stimulated cAMP HTRF, 30 min; hits give low values;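 active = activity change of -60% or lower, but not beyond a set lower limit; inconclusive = change between -60% and -40%, or beyond the set limit; inactive = change above -40%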
Each line names hits and unclear results; the compound was inactive in the other large screens; ! = a repeat was not active. Hits are enriched below; roughly 0.9% of the tested compounds scored in any of these assays.

C[C@@H](O)[C@H]1C(=O)N2C(C(=O)O)=C([C@H]3CCCO3)S[C@H]12	none (no result: RXFP1 agonist, gsp antag, gsp agonist)
COc1ccc(-c2nn(-c3ccccc3)cc2/C=C2/SC(=S)N(CCC(=O)O)C2=O)cc1	gsp antag 31.6µM
CCCCC1CCC(CCCC(C)CCC(=O)O)CC1 (stereo unspecified)	none (no result: gsp antag, gsp agonist)
O=C(O)CNS(=O)(=O)c1ccc2c(c1)C(=O)c1cc(S(=O)(=O)NCC(=O)O)ccc1-2	gsp agonist 12.6µM
COc1ccc(CCC(=O)NCc2ccccc2OC)cc1	gsp antag 3.2µM, gsp agonist inconclusive
O=c1cc(C(F)(F)F)nc(SC/C=C/c2ccccc2)[nH]1	gsp antag inconclusive, RXFP1 antagonist -77.5
O=C(Nc1ccc(Cl)cc1)c1cnn2c1NC(c1ccccc1)=CC2c1ccccc1 (stereo unspecified)	none (no result: gsp antag, gsp agonist)
Cc1ccc2[nH]c(C)cc(=S)c2c1	RXFP1 agonist 20µM (no result: gsp antag)
CCS(=O)(=O)c1oc(-c2ccc(F)cc2)nc1S(=O)(=O)c1ccccc1	RXFP1 antagonist -107 (no result: gsp antag, gsp agonist)
CCN(Cc1ccccc1)C(=O)Cn1c(=O)oc2cc(S(=O)(=O)N3CCCCCC3)ccc21	none (no result: gsp antag, gsp agonist)
CCc1ccc(CNC(=O)c2ccc(CS(=O)(=O)Cc3ccccc3C)o2)cc1	none (no result: gsp antag, gsp agonist, RXFP1 antagonist)
CC(NCc1ccc2c(c1)OCO2)c1ccccc1 (stereo unspecified)	none
COc1ccc(Br)cc1CC1C(=O)Nc2ccccc21 (stereo unspecified)	RXFP1 antagonist -69.2 (no result: gsp antag, gsp agonist)
CC(CC(=O)N1CCN(c2cccc(Cl)c2)CC1)S(=O)(=O)c1ccc2c(c1)NC(=O)CO2 (stereo unspecified)	gsp antag 28µM
Cc1ccc(OCCn2c(CNc3cccc(C)c3)nc3ccccc32)cc1	RXFP1 antagonist inconclusive (no result: gsp antag, gsp agonist)
Cc1ccc(S(=O)(=O)N(CC(=O)Nc2ccccc2C(=O)O)c2ccc(Cl)cc2)cc1	gsp antag inconclusive, RXFP1 antagonist -76.3
O=C(COCCOCCOCC(=O)Nc1c(I)cc(I)c(C(=O)O)c1I)Nc1c(I)cc(I)c(C(=O)O)c1I	none (no result: RXFP1 agonist, gsp antag, gsp agonist)
CCOC(=O)C1=C(CC)Nc2ccccc2N=C1NC(=O)CCNC(C)=O	RXFP1 antagonist -75
CCOc1ccc(CCNC(=O)CCCn2c(=O)c3cccn3c3cccnc32)cc1OCC	RXFP1 agonist inconclusive, gsp antag inconclusive, RXFP1 antagonist -96!
Cc1cc(C(=O)COC(=O)Cn2cnc3c2c(=O)n(C)c(=O)n3C)c(C)n1C	RXFP1 agonist inconclusive, gsp agonist 3.98µM
CC1=C(C(=O)Nc2ccc(C(=O)N3CCN(c4cccc(Cl)c4)CC3)cc2)SCCO1	gsp antag inconclusive
C=CCc1cc(Cl)ccc1OCCNCCN1CCOCC1	none
COCCCNC(=O)N1[C@H](c2cccs2)[C@@H](C)C(=O)[C@@H](C)[C@@H]1c1cccs1	none (no result: gsp antag, gsp agonist)
Nc1nonc1-n1nnc(C(=O)N/N=C/c2cccnc2)c1CSc1ccc(Cl)cc1	gsp antag 35.5µM, RXFP1 antagonist -64.8
CCNc1nc(N)nc(Oc2ccc(OCC(=O)OC)nn2)n1	none (no result: gsp antag, gsp agonist)
N=c1c2c(-c3ccccc3)c(-c3ccccc3)n(Cc3ccco3)c2ncn1Cc1ccco1	RXFP1 antagonist -102
CC(=O)Nc1c(Cl)cc(Cl)c2c1Cc1cc(Cl)ccc1-2	RXFP1 antagonist -101 (no result: RXFP1 agonist)
COc1ccc(C(=O)/C=C/C(=O)N(CC(=O)NC2CCCCC2)Cc2ccccc2OC)c(O)c1	none (no result: gsp antag)
CCCCS(=O)(=O)c1oc(-c2cccs2)nc1S(=O)(=O)c1ccc(F)cc1	RXFP1 antagonist -76 (no result: gsp antag, gsp agonist)
CC(=O)N1N=C(c2cccs2)CC1c1cc2cc(C)ccc2nc1Cl (stereo unspecified)	gsp antag 50µM
C=CCN(c1ccccc1)S(=O)(=O)c1ccc2c(c1)oc(=O)n2C	RXFP1 antagonist -77
CC(=O)CC/C=C(\C)CC/C=C(/C)CC/C=C(\C)CCC=C(C)C	none (no result: RXFP1 agonist, gsp antag, gsp agonist)
COc1cccc(C2=Nn3c(nnc3-c3ccccc3O)SC2)c1	gsp agonist inconclusive
COc1ccc(NC(=O)c2cccc(OC(F)F)c2)cc1Cl	none
COc1ccccc1/C=C1\SC(=S)N(NS(=O)(=O)c2ccc(C)cc2)C1=O	gsp antag inconclusive, gsp agonist inconclusive
Nc1nonc1-n1nnc(C(=O)N/N=C/c2ccc(Br)cc2)c1-c1ccc2c(c1)OCO2	gsp antag inconclusive, RXFP1 antagonist inconclusive

Screens as filed in PubChem BioAssay.
